The values that follow come from the supplement of paper PMC13094657.

± gives the standard deviation of the averaged measurements.

Assay [1] has as its system MDA-MB-231. Briefly: cell viability relative to vehicle unstimulated control (fraction); higher = more viable cells. Particulars: pre-treatment time: 18 h then 24 h IFNg/TNF.
The subject of assay [2] is MDA-MB-231. Briefly: kynurenine production, fold change vs DMSO IFNg/TNF control; higher = more kynurenine produced (less inhibition). Particulars: pre-treatment time: 18 h then 24 h IFNg/TNF. The gist of the method:
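Fold change over cytokine-stimulated vehicle wells on the same plate is the measure used for kynurenine production, averaged across duplicate plates in the first screening round. MDA-MB-231 cells, seeded 24 h beforehand at 7 × 10^4/well in 96-well plates, were pre-treated 18 h with each natural product in 0.1% DMSO and stimulated 24 h at 37°C with IFNγ (1 U/ml) and TNF (6.25 ng/ml). Supernatants were read at 492 nm following trichloroacetic acid and p-dimethylaminobenzaldehyde treatment, against 0–100 μM standards.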
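Throughout, for cell viability relative to vehicle unstimulated control: viability of the cells left after supernatant collection, read with Deep Blue dye added for 4 h, as absorbance at 570 nm minus 600 nm.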

As to `CC(=O)O[C@]12CCC(C(=O)O)=CC[C@]13CC[C@H]2[C@@](C)(/C=C/C=C(\C)C(=O)O)OC3=O` [Pseudolaric Acid C2] (compound dose: 10 uM), the cell viability in assay [1] was 1.017 ± 0.0098. Besides, in assay [2], the kynurenine production was 0.728 ± 0.017. Take `C[C@H](CC[C@@H](OC[C@@H]1O[C@H](OC[C@H]2O[C@@H](O)[C@H](O)[C@@H](O)[C@@H]2O)[C@@H](O)[C@H](O)[C@H]1O)C(C)(C)O)[C@H]1CC[C@@]2(C)[C@@H]3CC=C4[C@@H](CC[C@H](O)C4(C)C)[C@]3(C)[C@H](O)C[C@]12C` [Mogroside IIA1] (compound dose: 10 uM): the cell viability in assay [1] stood at 1.22 ± 0.15. For the same molecule, in assay [2], the kynurenine production turned out to be 1.07 ± 0.13. The matching figures for `CC1(C)CCC[C@](C)([C@H]2CC[C@]3(C)[C@@H]2[C@H](O)C[C@@H]2[C@@]4(C)CC[C@H](O)C(C)(C)[C@@H]4CC[C@]23C)O1` [Panaxadiol] (compound dose: 10 uM): 1.04 ± 0.013 and 0.719 ± 0.088. For `COC(=O)C1=C2CCOC3=C2C2=C1C(=O)[C@@H]1C[C@H]4N(C[C@@H](CC3)[C@@]24C)C[C@H]1C` [Daphnicyclidin D] (compound dose: 10 uM), the cell viability in assay [1] amounted to 0.948 ± 0.076. Further, the kynurenine production in assay [2] was 0.831 ± 0.18.

Regarding `CC1(C)CC[C@]2(C(=O)O)[C@H](O)C[C@]3(C)C(=CC[C@@H]4[C@@]5(C)CC[C@H](O[C@@H]6O[C@H](CO)[C@@H](O)[C@H](O)[C@H]6O)C(C)(C)[C@@H]5CC[C@]43C)[C@@H]2C1` [Ecliptasaponin A] (compound dose: 10 uM), the kynurenine production in assay [2] is 0.88 ± 0.15. In the case of `C=C1CC[C@@H]2[C@](C)(COC(=O)CCC(=O)O)[C@H](OC(=O)CCC(=O)O)CC[C@@]2(C)[C@@H]1/C=C/C1=CCOC1=O` [Dehydroandrographolide succinate] (compound dose: 10 uM), in assay [1], the cell viability was 0.898 ± 0.11. Moreover, the kynurenine production in assay [2] was 1.2 ± 0.089. In the case of `CC(=O)O[C@@]12CO[C@@H]1C[C@H](O)[C@@]1(C)C(=O)[C@H](O)C3=C(C)[C@@H](OC(=O)[C@H](O)[C@@H](NC(=O)OC(C)(C)C)c4ccccc4)C[C@@](O)([C@@H](OC(=O)c4ccccc4)[C@H]21)C3(C)C` [Docetaxel] (compound dose: 10 uM), in assay [1], the cell viability came to 0.923 ± 0.067. In addition, in assay [2], the kynurenine production came out at 0.758 ± 0.051. Turning to `C=C1[C@@H]2CC[C@@H]3[C@](C2)(C(=O)[C@@H](O)[C@@H]2C(C)(C)[C@H]4CC(=O)[C@@]32CO4)[C@@H]1OC(C)=O` [Maoecrystal A] (compound dose: 10 uM), the cell viability in assay [1] is 0.9322 ± 0.0011. The kynurenine production in assay [2] came to 0.8659 ± 0.0031.
